Screens from PubChem.
3T3 cytotox – kills NIH 3T3 cells; NIH 3T3 viability, CellTiter-Glo ATP luminescence, 48-72 h; Potency, µM (series often up to 96.7 µM), inactives show top-dose activity change, negative = cytotoxicity, hits mostly inhibitors; 94,000 compounds, 4.3% hits; AID 1345082; note: nearly all actives have a fitted effect of over 55% in size
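Cells were seeded at 400 per well, treated with pin-transferred compound, and kept 48 or 72 hr at 37 °C before CellTiter-Glo addition and luminescence imaging of cellular ATP.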
FLuc inh – blocks purified firefly luciferase enzyme activity; purified P. pyralis luciferase, luminescence, biochemical; Potency, µM (highest dose often 115 µM), actives largely listed as inhibitors; 76,000 compounds, 2.5% hits; P08659; note: nearly all actives have a fitted effect of over 65% in size
Target sequence (P08659 whole entry, looked up): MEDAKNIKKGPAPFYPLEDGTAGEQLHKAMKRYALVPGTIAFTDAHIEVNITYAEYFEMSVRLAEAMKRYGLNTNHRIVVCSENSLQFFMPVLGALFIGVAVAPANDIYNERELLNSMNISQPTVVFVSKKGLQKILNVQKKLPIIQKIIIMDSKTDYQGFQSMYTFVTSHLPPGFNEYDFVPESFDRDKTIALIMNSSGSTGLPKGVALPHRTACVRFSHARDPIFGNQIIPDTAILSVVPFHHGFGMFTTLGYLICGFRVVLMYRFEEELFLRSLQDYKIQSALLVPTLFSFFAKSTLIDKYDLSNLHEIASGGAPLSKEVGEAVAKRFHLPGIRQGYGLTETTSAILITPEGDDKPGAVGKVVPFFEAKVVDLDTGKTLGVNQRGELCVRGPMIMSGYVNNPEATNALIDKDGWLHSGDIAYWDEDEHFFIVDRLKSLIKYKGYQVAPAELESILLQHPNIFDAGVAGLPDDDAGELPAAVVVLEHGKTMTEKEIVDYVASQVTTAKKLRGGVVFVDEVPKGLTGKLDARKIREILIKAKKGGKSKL
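Biochemical qHTS: compound (6-point titration) added to 10uM D-luciferin plus 10uM ATP in Tris acetate pH 7.5 buffer with Mg, Tween-20 and BSA, then purified enzyme at 10nM; light output imaged.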
hNpr1 antagonist – antagonists of human natriuretic peptide receptor Npr1; HEK293 hNpr1 GloSensor cGMP, ANP-stimulated luminescence; Potency, µM (top dose mostly 46.3 µM), for inactives: top-dose activity change, negative = inhibition, actives largely listed as inhibitors; 76,000 compounds, 1.6% hits; AID 1347048; calls by dose curve; note: nearly all actives have a fitted effect of over 60% in size
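HEK293 cells stably expressing human Npr1 and cGMP GloSensor pGS-40F, loaded 2 h with 2% GloSensor reagent, given compound 30 min at room temperature. Luminescence read before and 20 min after 0.1 nM hNppA.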
HEK293 tox – kills HEK 293 cells; HEK 293 viability, ATP luminescence (CellTiter-Glo), 48-72 h; Potency, µM (doses to about 115 µM), inactives show top-dose activity change, negative = cytotoxicity, hits mostly inhibitors; 94,000 compounds, 6.6% hits; AID 1345083; note: nearly all actives have a fitted effect of over 60% in size
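Viability of HEK 293 cells, plated at 250 cells/well, was judged by cellular ATP after compound treatment for 48 or 72 hr. Luminescence was imaged 10 min after CellTiter-Glo addition at room temperature.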
Starred values were filed as active, the others as inactive; i = inactive; ? = inconclusive; . = no result shown; ! = a repeat was not active; [ ] = dose if it differs, or a comment. Rows were chosen to be rich in hits. Some 11% of all compounds tested hit in one or more screens of this group. Unless noted, calls come from the whole dose curve; as a rule, active = well fitted curve in the direction sought with a large enough effect; inconclusive = small, poorly fitted or top-dose-only effect, or another doubt; inactive = no such curve, though single readings can be large; an effect the other way counts as inactive or inconclusive. % is set by controls: 0 for no effect and ±100 for the full control effect; potency is the fitted concentration of half-maximal effect.

SMILES | 3T3 cytotox | FLuc inh | hNpr1 antagonist | HEK293 tox
Oc1ccccc1CN1CCOC[C@H]1c1ncc(-c2cccc(Cl)c2)[nH]1 | ? | i | -17.9%[70.6 µM] | 89.1µM*
CN1CCc2c([nH]c3ccccc23)C12CCN(C(=O)c1ccsc1)CC2 | ? | i | -4.9% | 39.8µM*
O=C(NC1CCN(c2cc(-c3cccs3)[nH]n2)C1)c1ccccc1 (centres undefined) | -26.2% | i | 2.5% | ?
CC1=C[C@@H](CNC(=O)COCC(=O)O)[C@H](C(C)C)C[C@H]1Cc1nc2c(C)cccc2[nH]1 | -11.0%[174 µM] | i | -5.2%[70.6 µM] | -22.0%[172 µM]
CN(C)CC(C)(C)NC(=O)c1csc2nc(-c3cccc(C(F)(F)F)c3)cn12 | ? | i | -8.7% | 44.7µM*
COc1ccc(C2Cn3nnc(C(=O)N4CCN(C(=O)c5cc(F)ccc5Cl)CC4)c3CO2)cc1 (centres undefined) | ? | i | 12.6µM* | ?
COc1ccccc1-c1ccc(C(=O)N2CCC(C(=O)NC3CCCC3)CC2)cc1 | ? | . | . | 28.2µM*
Cn1cccc1CN1CCC2(C1)C(=O)N(c1ccccc1)c1ccccc12 (centres undefined) | -28.9% | . | . | ?
COc1ccccc1Nc1ccnc(N2CCCC(C(=O)NCCc3ccccc3F)C2)n1 (centres undefined) | ? | . | . | 35.5µM*!
O=c1cc(N2CCOCC2)oc2c(-c3ccc(F)cc3)nccc12 | 31.6µM* | i | 1.7%[70.6 µM] | ?
Cc1ccc(-n2c(C3CCN(C(=O)COc4ccc(Cl)cc4)CC3)n[nH]c2=O)cc1 | 2.82µM* | i | 7.0% | -4.7%
CNC(=O)[C@H]1CN(C(=O)NCc2ccccc2)[C@]2(C)C(=O)N(CC(=O)N(C)C)c3ccccc3[C@H]12 | ? | . | . | -7.1%[57.5 µM]
COc1cc(OC)cc(-c2onc(C)c2C(=O)NCCC(c2ccccc2)c2ccccc2)c1 | ? | i | -3.3% | 39.8µM*
N#Cc1ccc(CN2CCC(N3Cc4cccn4C3=O)CC2)cc1 | -24.0% | . | . | ?
COc1ccc(NC(=O)O[C@@H]2CO[C@H]3[C@@H]2OC[C@@H]3NS(=O)(=O)c2ccc(Cl)cc2)cc1 | ? | ? | -6.7% | -19.5%
Cc1ccc(NC(=O)Cn2c(-c3ccc(F)cc3)nc(C)cc2=O)c(C)c1 | i | i | 4.6% | 11.0%
Cc1nn2c(c1-c1ccccc1C(C)C)N(C(=O)Cc1ccc3c(c1)OCO3)CCC2 | 39.8µM* | i | 0.5%[70.6 µM] | ?
CC(=O)N1CCN(Cc2ccc(-c3cnc4c(OCc5ccccc5)nccn34)cc2)CC1 | 31.6µM* | ? | -87.6% | 39.8µM*
C#CCNC(=O)C1CCCCN1Cc1ccc(-c2ccsc2)cc1 (centres undefined) | -39.1% | . | . | 39.8µM*
Cc1cccc(-c2nocc2CCC(=O)NC2CCN(Cc3ccccc3)CC2)c1 | ? | 31.6µM* | -18.9% | ?
CN(C)S(=O)(=O)N1CCc2nc3cc(-c4ccccc4)[nH]n3c(=O)c2C1 | -18.4% | 0.447µM* | 2.3% | -2.2%
COCCNC(=O)[C@@H]1Cc2cn(Cc3ccncc3)c3cccc(c23)[C@H](CC(C)C)N1 | 44.7µM* | i | -2.6%[70.6 µM] | 44.7µM*
Cn1cc(-c2cccc(C(F)(F)F)c2)c2nc(CNc3ccccc3)cn2c1=O | 25.1µM* | i | -18.3%[70.6 µM] | 50.1µM*
COc1ccc(Nc2cc3c(cn2)CN(CCc2ccccc2)CCN3)cc1 | 25.1µM* | ? | -5.1%[70.6 µM] | 31.6µM*
O=C(Nc1cccc(-c2cscn2)c1)C1CCN(C(=O)C2CCCO2)CC1 (centres undefined) | -3.5% | i | 1.0% | -28.6%
SMILES | 3T3 cytotox | FLuc inh | hNpr1 antagonist | HEK293 tox
CC(=O)Nc1cccc(-c2nccc3c(=O)cc(-c4ccncc4)oc23)c1 | ? | i | 2.7%[70.6 µM] | i
O=C(Nc1ccccc1)N1Cc2[nH]cnc2C[C@H]1c1nc(-c2ccccc2)no1 | ? | 39.8µM* | -20.9%[70.6 µM] | -10.2%[172 µM]
CC1(c2ccccc2)N(Cc2ccccc2)C(=O)OC12CCN(C(=O)c1ccc(F)cc1)CC2 (centres undefined) | ? | i | 0.7% | ?
COc1ccc(-n2cc(-c3ccnc(N(C)Cc4cnccn4)n3)cn2)cc1 | ? | ? | 0.7% | ?
CCCNC(=O)[C@@H]1Cc2c[nH]c3cccc(c23)[C@H](CC(C)C)N1 | ? | i | -1.8%[70.6 µM] | 50.1µM*
Cc1ccsc1C(=O)N1CCN(c2cc(-c3ccccc3)[nH]n2)CC1 | ? | i | -3.0% | ?
Cc1ccsc1CN1CC(Oc2ccc(-c3noc(C4CCOCC4)n3)cc2)C1 | 39.8µM* | . | . | 20µM*
c1csc(-c2nc3nccc(-c4ccsc4)n3n2)c1 | ? | i | 0.7% | ?
COc1ccc(-c2cc(C(=O)N3CCN(c4ncccn4)CC3)c3cnn(C)c3n2)cc1 | ? | . | . | 39.8µM*
Cc1nn(-c2ccccc2)c2c1C(C)N(CC1CN(Cc3ccc(F)cc3)C1)C2=O (centres undefined) | 35.5µM* | . | . | ?
COc1ccc(-c2ccc(C(=O)N3CCN(C(=O)c4ccccc4F)CC3)cc2)nn1 | ? | . | . | -20.4%
O=C(Nc1ccc2c(N3CCCC3)ncnc2c1)c1ccccc1Br | ? | i | -13.8% | 8.91µM*
CN1CCN(C(=O)c2nc3sccn3c2-c2ccccc2)CC1 | -2.6%[138 µM] | . | . | i
O=c1cc(N2CCOCC2)oc2c(NCc3ccc(F)cc3)nccc12 | 25.1µM* | i | 3.9%[70.6 µM] | ?
CC(C)C[C@@H]1N[C@H](C(=O)NCCN2CCCC2)Cc2c[nH]c3cccc1c23 | ? | i | -6.9%[70.6 µM] | ?
CC1=C[C@@H](CO)[C@H](C(C)C)C[C@H]1CC(=O)N1CCN(c2ccccn2)CC1 | ? | ? | -7.7%[70.6 µM] | 100µM*
COc1ccc(Cn2c(C3CCN(C(=O)Cc4ccc(Cl)cc4)CC3)n[nH]c2=O)cc1 | 35.5µM* | i | -13.0% | ?
Cc1ccc(Nc2ccnc(N3CCC(NC(=O)Cc4cccc(Cl)c4)CC3)n2)cc1 | 17.8µM* | . | . | 25.1µM*
Cn1nc(-c2nncn2CC2CC2)c2c1CCN(C(=O)c1n[nH]c3ccccc13)C2 | -11.1% | i | 1.3% | ?
COc1cncc(Nc2ncc(-c3cccc(N(C)C)c3)c3c2OCC3)c1 | ? | i | -29.8%[70.6 µM] | -80.1%[172 µM]
O=c1n(CCN2CCC(N[S+](=O)([O-])c3cccs3)C2)nc2n1CCCC2 (centres undefined) | -4.6% | . | . | -4.6%
O=C(c1ccoc1)N1CCC2(CC1)N=C(c1cccc(Br)c1)NO2 | -17.5% | i | -1.0% | -8.2%
CN1CC(=O)N(C2CCCNCC2)Cc2c1ncnc2N1CCC(N2CCCCC2)CC1 (centres undefined) | 1.9% | . | . | -6.8%
O=C1Cc2c(-c3ccc4c(c3)OCO4)n[nH]c2CN1CC1CCOCC1 | 10µM* | i | 3.1%[70.6 µM] | -28.0%[172 µM]
CCCCNC(=O)c1cccc(CN2C(=O)CC(c3ccccc3C)C(C(=O)OCC)=C2C)c1 (centres undefined) | ? | i | -2.9% | ?
CCc1cccc(NC(=O)c2ccc3c(c2)N(CC)C2CCCCN2C3=O)c1 (centres undefined) | ? | i | 0.0% | ?
CN1CCCC12Cc1ccccc1CN(C(=O)C1CCCC1)C2 (centres undefined) | -16.6% | . | . | -28.9%
